Reference: PubChem BioAssay (Tox21)
Records with an inconclusive call do not appear. The source made the active and inactive calls. Unless noted, calls come from the whole dose curve.

Columns and labels:
[1] = Nuclear factor erythroid 2-related factor 2/antioxidant responsive element (Nrf2/ARE) small molecule agonists: qHTS cell viability counter screen in human keratinocytes (AID 1919968; active = well fitted curve in the direction sought with a large enough effect in the repeat runs; an effect the other way counts as inactive or inconclusive; note: nearly all actives have a fitted effect of over 55% in size; note: potency is the fitted concentration of half-maximal effect)
Procedure, shortened: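 In human HaCaT keratinocytes stably expressing an ARE-driven luciferase, compound exposure lasted 23 h at 37 C under 5% CO2. Viable cells are quantified with a protease-based fluorogenic reagent (CellTiter-Fluor) read 1 h after addition.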

[2] = Nuclear factor erythroid 2-related factor 2/antioxidant responsive element (Nrf2/ARE) small molecule agonists: luciferase reporter gene qHTS assay in human keratinocytes (AID 1919969); note: nearly all actives have a fitted effect of over 35% in size; note: potency is the fitted concentration of half-maximal effect
[3] = target: Gonadotropin-releasing hormone receptor (Homo sapiens) (UniProt P30968); test: Human gonadotropin-releasing hormone receptor (GnRHR) small molecule agonists, calcium flux assay in GnRHR-HEK293 cells (AID 1920063); note: nearly all actives have a fitted effect of over 35% in size
Chain of Gonadotropin-releasing hormone receptor (Homo sapiens) (P30968 whole entry, looked up): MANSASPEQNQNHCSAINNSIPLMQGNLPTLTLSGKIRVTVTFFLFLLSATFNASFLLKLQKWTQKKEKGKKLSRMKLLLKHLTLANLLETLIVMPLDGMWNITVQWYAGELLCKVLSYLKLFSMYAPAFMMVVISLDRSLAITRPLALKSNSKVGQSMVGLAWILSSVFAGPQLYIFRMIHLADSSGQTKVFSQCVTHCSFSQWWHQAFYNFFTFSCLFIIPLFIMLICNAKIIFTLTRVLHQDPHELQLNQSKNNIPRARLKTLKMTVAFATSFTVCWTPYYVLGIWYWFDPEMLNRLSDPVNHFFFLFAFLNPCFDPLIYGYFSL
Procedure, shortened: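 Intracellular calcium rise is the read-out: engineered human GnRHR HEK293 cells, dye-loaded, are exposed to DMSO-dissolved compounds and fluorescence at Ex/Em 480/540 is tracked for 3 min.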

[4] = target: KiSS-1 receptor (Homo sapiens) (UniProt Q969F8); test: Human kisspeptin (KISS1R) small molecule agonists, calcium flux assay in KISS1R-HEK293 cells (AID 1920064; active = well fitted curve in the direction sought with a large enough effect in the repeat runs; an effect the other way counts as inactive or inconclusive)
Chain of KiSS-1 receptor (Homo sapiens) (Q969F8 whole entry, looked up): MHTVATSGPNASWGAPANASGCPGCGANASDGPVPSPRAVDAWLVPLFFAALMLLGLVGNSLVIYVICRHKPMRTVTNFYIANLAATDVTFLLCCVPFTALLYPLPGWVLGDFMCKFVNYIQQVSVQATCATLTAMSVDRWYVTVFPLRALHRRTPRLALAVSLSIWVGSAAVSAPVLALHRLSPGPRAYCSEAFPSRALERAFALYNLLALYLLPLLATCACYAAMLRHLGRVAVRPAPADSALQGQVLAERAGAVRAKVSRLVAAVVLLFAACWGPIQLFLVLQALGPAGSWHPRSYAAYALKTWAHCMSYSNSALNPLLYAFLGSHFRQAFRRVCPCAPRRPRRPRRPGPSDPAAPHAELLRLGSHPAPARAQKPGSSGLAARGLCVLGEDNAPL
Procedure, shortened: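 Concentration-response testing used 15 concentrations in triplicate on human KISS1R-expressing HEK293 cells. Calcium-dependent fluorescence (Ex/Em 480/540) was followed kinetically for 3 min after compound transfer.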

[5] = G protein-coupled receptor (GPCR) small molecule agonists, calcium flux assay: HEK293 wild type cell line counter screen (AID 1920065)
Procedure, shortened: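 Fluorescence intensity signals activation. After overnight (18 h) culture and a 1 h calcium dye load at 37 C, compounds are added by pin tool and the plate read at 480/540 nm for 3 min in 1 s steps.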

[6] = p53 small molecule agonists, cell-based qHTS assay with human liver microsomes: qHTS cell viability counter screen (AID 1963579); note: nearly all actives have a fitted effect of over 45% in size; note: potency is the fitted concentration of half-maximal effect
Procedure, shortened: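 Cytotoxicity counter screen: p53RE-bla, 4,000 cells/well; 5 h settle, 37 C/5% CO2; cpd + HLM 0.5 mg/mL + NADPH 0.5 mg/mL (final); 16 h, 37 C; CellTiter-Glo, 30 min RT, luminescence.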

[7] = p53 small molecule agonists, cell-based qHTS assay with rat liver microsomes: qHTS cell viability counter screen (AID 1963580); note: nearly all actives have a fitted effect of over 45% in size; note: potency is the fitted concentration of half-maximal effect
Procedure, shortened: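 After the beta-lactamase ratio was read, CellTiter-Glo was added to the same wells and luminescence measured at 30 min; cells had been treated 16 h at 37 C with compounds, rat liver microsomes and NADPH (0.5 mg/mL final each).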

[8] = target: 5-hydroxytryptamine receptor 2A (Homo sapiens) (UniProt P28223); test: 5-hydroxytryptamine receptor 2A (HTR2A) small molecule antagonists, cell-based qHTS assay (AID 1963586); note: nearly all actives have a fitted effect of over 45% in size; note: potency is the fitted concentration of half-maximal effect
Chain of 5-hydroxytryptamine receptor 2A (Homo sapiens) (P28223 whole entry, looked up): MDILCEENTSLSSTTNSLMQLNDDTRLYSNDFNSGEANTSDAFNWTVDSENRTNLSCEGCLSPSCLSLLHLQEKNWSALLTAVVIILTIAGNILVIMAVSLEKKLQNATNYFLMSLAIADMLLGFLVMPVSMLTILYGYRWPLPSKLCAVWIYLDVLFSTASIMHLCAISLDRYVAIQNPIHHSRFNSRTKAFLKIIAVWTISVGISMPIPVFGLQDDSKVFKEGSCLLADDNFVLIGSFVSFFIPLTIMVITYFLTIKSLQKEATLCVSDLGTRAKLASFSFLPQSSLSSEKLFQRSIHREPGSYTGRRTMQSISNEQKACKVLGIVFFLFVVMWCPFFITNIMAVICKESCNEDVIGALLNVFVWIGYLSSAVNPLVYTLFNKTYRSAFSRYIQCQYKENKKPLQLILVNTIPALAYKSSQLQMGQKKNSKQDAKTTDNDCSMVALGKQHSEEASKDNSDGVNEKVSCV
Procedure, shortened: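 CHO cells stably expressing human HTR2A were plated for 18 h at 37 C, then loaded with calcium dye for 1 h. Compounds were preincubated 5 min at room temperature before DOI (4 nM solution) was added. Kinetic fluorescence was read for 3 min.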

[9] = target: 5-hydroxytryptamine receptor 2A (Homo sapiens) (UniProt P28223); test: 5-hydroxytryptamine receptor 2A (HTR2A) small molecule agonists, cell-based qHTS assay (AID 1963587); note: nearly all actives have a fitted effect of over 30% in size
Procedure, shortened: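 CHO cells stably expressing human HTR2A, plated 18 h, loaded with calcium dye 1 h at 37 C. Agonist mode: compounds added and intracellular calcium fluorescence recorded kinetically for 2 min at 1 sec intervals.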

[10] = target: Muscarinic acetylcholine receptor M1 (Homo sapiens) (UniProt P11229); test: Cholinergic receptor muscarinic 1 (CHRM1) small molecule antagonists, cell-based qHTS assay (AID 1963588); note: nearly all actives have a fitted effect of over 40% in size
Chain of Muscarinic acetylcholine receptor M1 (Homo sapiens) (P11229 whole entry, looked up): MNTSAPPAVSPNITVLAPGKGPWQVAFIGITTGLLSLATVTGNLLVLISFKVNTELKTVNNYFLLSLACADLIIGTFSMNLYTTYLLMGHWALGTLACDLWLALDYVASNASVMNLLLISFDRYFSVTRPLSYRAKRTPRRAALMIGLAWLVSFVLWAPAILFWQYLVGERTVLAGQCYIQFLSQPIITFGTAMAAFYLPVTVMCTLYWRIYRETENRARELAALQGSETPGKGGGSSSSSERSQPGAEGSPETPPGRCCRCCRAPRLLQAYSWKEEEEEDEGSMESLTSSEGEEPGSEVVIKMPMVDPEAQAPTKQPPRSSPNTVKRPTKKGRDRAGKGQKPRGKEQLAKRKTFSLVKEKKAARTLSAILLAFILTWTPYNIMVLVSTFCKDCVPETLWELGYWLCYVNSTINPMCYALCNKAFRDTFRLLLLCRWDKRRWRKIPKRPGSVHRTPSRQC
Procedure, shortened: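 Compounds were tested at 15 concentrations in three independent runs. Dye-loaded CHRM1-CHO cells were exposed 5 min at room temperature before stimulation by acetylcholine added at 50nM. Intracellular calcium was read kinetically on FDSS for 3 min.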

[11] = target: Muscarinic acetylcholine receptor M1 (Homo sapiens) (UniProt P11229); test: Cholinergic receptor muscarinic 1 (CHRM1) small molecule agonists, cell-based qHTS assay (AID 1963589); note: nearly all actives have a fitted effect of over 35% in size
Procedure, shortened: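 Fluorescent calcium dye reports M1 activation in stably transfected CHO cells. Compounds, 15 concentrations, added after 1 h dye loading at 37 C; kinetic reading at 1 sec intervals.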

[12] = target: Beta-2 adrenergic receptor (Homo sapiens) (UniProt P07550); test: Adrenergic beta2 receptor (ADRB2) small molecule antagonists, cell-based qHTS assay (AID 1963592); note: series mostly up to about 92 µM; nearly all actives have a fitted effect of over 50% in size
Chain of Beta-2 adrenergic receptor (Homo sapiens) (P07550 whole entry, looked up): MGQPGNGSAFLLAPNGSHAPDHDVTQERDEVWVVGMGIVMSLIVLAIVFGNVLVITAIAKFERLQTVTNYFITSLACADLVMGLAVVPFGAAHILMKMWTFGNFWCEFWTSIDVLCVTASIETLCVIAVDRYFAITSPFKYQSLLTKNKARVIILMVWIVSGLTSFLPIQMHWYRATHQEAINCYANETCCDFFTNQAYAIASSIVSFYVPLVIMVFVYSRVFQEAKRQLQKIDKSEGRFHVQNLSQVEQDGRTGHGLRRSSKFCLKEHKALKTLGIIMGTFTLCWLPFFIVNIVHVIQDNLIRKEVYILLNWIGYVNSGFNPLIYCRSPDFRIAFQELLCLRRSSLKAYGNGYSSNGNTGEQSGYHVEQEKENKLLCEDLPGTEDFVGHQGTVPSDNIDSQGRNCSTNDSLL
Procedure, shortened: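 Assay format: CHO-ADRB2 cells, 18-20hr seeding at 37C/5% CO2, then compound plus 1nM isoproterenol agonist mix for 0.5hr RT. Homogeneous time-resolved fluorescence cAMP detection after 1hr, expressed as 665/615 nm ratio.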

[13] = target: Beta-2 adrenergic receptor (Homo sapiens) (UniProt P07550); test: Adrenergic beta2 receptor (ADRB2) small molecule agonists, cell-based qHTS assay (AID 1963593);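 note: CHO cells stably overexpressing human ADRB2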
Procedure, shortened: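 CHO cells stably over-expressing ADRB2 were plated overnight at 37C, then dosed with compounds plus a stimulation mix containing 100uM IBMX and 25uM Ro-20-1724 for 0.5hr at room temperature. cAMP was measured by HTRF competition, 1hr.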

[14] = target: D(2) dopamine receptor (Homo sapiens) (UniProt P14416); test: Dopamine D2 receptor (DRD2) small molecule antagonists, cell-based qHTS assay (AID 1963595; active = well fitted inhibition curve with a large enough effect in the signal ratio in the repeat runs, with a control signal flat; the % refers to the signal ratio)
Chain of D(2) dopamine receptor (Homo sapiens) (P14416 whole entry, looked up): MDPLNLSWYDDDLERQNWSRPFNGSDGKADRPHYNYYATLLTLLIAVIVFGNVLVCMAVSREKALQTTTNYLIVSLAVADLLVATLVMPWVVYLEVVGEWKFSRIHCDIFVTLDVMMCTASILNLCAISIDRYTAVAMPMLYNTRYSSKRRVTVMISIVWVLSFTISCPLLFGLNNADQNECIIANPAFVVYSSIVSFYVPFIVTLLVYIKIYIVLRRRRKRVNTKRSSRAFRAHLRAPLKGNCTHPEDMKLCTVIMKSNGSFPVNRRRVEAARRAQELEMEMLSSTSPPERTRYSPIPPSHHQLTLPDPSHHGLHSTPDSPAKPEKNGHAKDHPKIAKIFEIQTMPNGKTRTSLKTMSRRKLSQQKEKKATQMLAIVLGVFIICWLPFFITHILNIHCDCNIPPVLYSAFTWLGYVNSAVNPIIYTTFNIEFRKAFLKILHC
Procedure, shortened: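 Stable D2 receptor HEK293 line, 24 h after seeding. Compound preincubated 10 min, then quinpirole (12 nM) with forskolin analogue NKH477 (200 nM), 30 min, room temperature. Detection by time-resolved FRET of cAMP.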

[15] = p53 small molecule agonists, cell-based qHTS assay: qHTS cell viability counter screen (AID 1963581); note: nearly all actives have a fitted effect of over 45% in size
Procedure, shortened: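 Luminescence from CellTiter-Glo, reflecting ATP content, serves as the cytotoxicity measure; it is taken after the 2 h reporter substrate step in HCT-116 p53RE-bla cells dosed for 16 h at 37 C.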

[16] = cAMP Responsive Elements (CRE) small molecule agonists, cell-based qHTS assay (AID 1963590)
Procedure, shortened: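 Compound exposure lasted 3 h at 37 C/5% CO2 in CRE-bla HEK 293T cells grown in assay medium with 10% dialyzed FBS and 25 mM HEPES. Reporter signal came from LiveBLAzer B/G FRET substrate, 2 h, room temperature.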

[17] = cAMP Responsive Elements (CRE) small molecule antagonists, cell-based qHTS assay (AID 1963591; active = well fitted inhibition curve with a large enough effect in the signal ratio in the repeat runs, not every such curve was filed as active; the % refers to the signal ratio)
Procedure, shortened: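 Stimulation used NKH477 at a final 0.25 uM for 3 h in compound-treated CRE-bla HEK293T cells, seeded 18 h beforehand. Reporter activity was measured with LiveBLAzer B/G FRET substrate after 2 h at room temperature.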

[18] = target: D(2) dopamine receptor (Homo sapiens) (UniProt P14416); test: Dopamine D2 receptor (DRD2) small molecule agonists, cell-based qHTS assay (AID 1963594); note: nearly all actives have a fitted effect of over 35% in size
Procedure, shortened: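 HEK293 cells stably expressing human DRD2, pre-treated with PDE inhibitor Ro20-1724 (0.1 mM final) and compound 10 min at room temperature, then stimulated with NKH477 (200nM […]) for 30 min. cAMP read by HTRF (665/620 nm).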

[19] = p53 small molecule agonists, cell-based qHTS assay (AID 1963582; active = well fitted activation curve with a large enough effect in the signal ratio in the repeat runs, not every such curve was filed as active; the % refers to the signal ratio)
Procedure, shortened: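 After plating, p53RE-bla cells sat 5 h in the incubator; compounds or DMSO vehicle were pinned in; a 16 h incubation at 37 C followed; FRET substrate was added and, 2 h later at RT, fluorescence was measured.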
% is set by controls: 0 for no effect and ±100 for the full control effect.

COc1cc(NCc2ccc3nc(N)nc(N)c3c2C)cc(OC)c1OC
inactive: Potency [1] | Potency [2] | Potency [3] | Potency [4] | Potency [5] | Potency [6] | Potency [7] | Potency [8] | Potency [9] | Potency [10] | Potency [11] | Potency [12] | Potency [13] | Potency [14]

C=Cc1ccc(C(C)(C)C)cc1
inactive: Potency [1] | Potency [2] | Potency [3] | Potency [4] | Potency [5] | Potency [6] | Potency [15] | Potency [8] | Potency [9] | Potency [10] | Potency [11] | Potency [16] | Potency [17] | Potency [12] | Potency [13] | Potency [18]

CC(=O)Oc1cccc2c1C(=O)c1c(OC(C)=O)cc(C(=O)O)cc1C2=O
inactive: Potency [1] | Potency [2] | Potency [3] | Potency [4] | Potency [5] | Potency [6] | Potency [7] | Potency [8] | Potency [9] | Potency [10] | Potency [11] | Potency [12] | Potency [18]

Cc1nnc(SCC2=C(C(=O)O)N3C(=O)[C@@H](NC(=O)Cn4cnnn4)[C@H]3SC2)s1
inactive: Potency [1] | Potency [2] | Potency [3] | Potency [4] | Potency [5] | Potency [6] | Potency [15] | Potency [8] | Potency [9] | Potency [10] | Potency [11] | Potency [16] | Potency [17] | Potency [12] | Potency [13] | Potency [18] | Potency [14]

C[C@H](CCC(=O)O)[C@H]1CC[C@H]2[C@@H]3C(=O)C[C@@H]4CC(=O)CC[C@]4(C)[C@H]3CC(=O)[C@]12C
inactive: Potency [1] | Potency [2] | Potency [3] | Potency [4] | Potency [5] | Potency [6] | Potency [7] | Potency [8] | Potency [9] | Potency [10] | Potency [11] | Potency [12] | Potency [13] | Potency [18] | Potency [14]

CCCCCCCCCCCCOC(C)=O
active: Potency [8] 2.11 µM
inactive: Potency [1] | Potency [2] | Potency [3] | Potency [4] | Potency [5] | Potency [6] | Potency [15] | Potency [9] | Potency [10] | Potency [11] | Potency [16] | Potency [17] | Potency [12] | Potency [13] | Potency [18] | Potency [14]

Cc1cc(C(=C2C=CC(=Nc3ccc(S(=O)(=O)O)cc3S(=O)(=O)O)C=C2)c2ccc(Nc3ccc(S(=O)(=O)O)cc3)cc2)ccc1N
inactive: Potency [1] | Potency [2] | Potency [3] | Potency [4] | Potency [5] | Potency [6] | Potency [7] | Potency [8] | Potency [9] | Potency [10] | Potency [11] | Potency [16] | Potency [17] | Potency [13] | Potency [18] | Potency [14]

Cc1cc2nc(N)sc2cc1C
inactive: Potency [1] | Potency [2] | Potency [3] | Potency [4] | Potency [5] | Potency [6] | Potency [15] | Potency [19] | Potency [8] | Potency [9] | Potency [10] | Potency [11] | Potency [16] | Potency [13] | Potency [18] | Potency [14]

c1cc2ccc3ccc4ccc5cccc6c(c1)c2c3c4c56
inactive: activity change, negative = cytotoxicity [1] 3.98% [at 3.27 µM] | activity, positive = activation [2] 4.07% [at 3.27 µM] | activity change [3] 0.532% [at 2.04 µM, active compounds read high] | activation [4] 0.0535% [at 2.72 µM] | activation [5] -0.291% [at 2.04 µM] | activity change, negative = cytotoxicity [6] -1.32% [at 2.33 µM] | activity change, negative = cytotoxicity [15] 2.26% [at 2.33 µM] | activation [19] 5.49% [at 2.33 µM] | activity, negative = inhibition [8] 1.93% [at 2.12 µM] | activation [9] 13.2% [at 2.65 µM] | activity, negative = inhibition [10] 5.84% [at 2.17 µM] | activation [11] 0.275% [at 2.72 µM] | activity change, negative = inhibition [12] 4.76% [at 3.27 µM] | activation [18] -0.0755% [at 3.27 µM] | activity change, negative = inhibition [14] -0.594% [at 3.28 µM]

COC(C)(C)OC
inactive: Potency [1] | Potency [2] | Potency [3] | Potency [4] | Potency [5] | Potency [6] | Potency [7] | Potency [8] | Potency [10] | Potency [11] | Potency [16] | Potency [17] | Potency [12] | Potency [18] | Potency [14]

N#Cc1nc(Cl)c(Cl)c(Cl)c1Cl
inactive: Potency [3] | Potency [4] | Potency [5] | Potency [8] | Potency [9] | Potency [10] | Potency [11] | Potency [12] | Potency [18] | Potency [14]
active: Potency [1] 6.11 µM | Potency [2] 2.43 µM | Potency [6] 11.5 µM | Potency [7] 36.3 µM

O=S(=O)(O)c1ccc(Nc2nc(Nc3ccc(/C=C/c4ccc(Nc5nc(Nc6ccc(S(=O)(=O)O)cc6)nc(N(CCO)CCO)n5)cc4S(=O)(=O)O)c(S(=O)(=O)O)c3)nc(N(CCO)CCO)n2)cc1
inactive: Potency [1] | Potency [2] | Potency [3] | Potency [4] | Potency [5] | Potency [6] | Potency [15] | Potency [19] | Potency [8] | Potency [9] | Potency [10] | Potency [11] | Potency [16] | Potency [12] | Potency [18]

CN(C)CC[C@@H](c1ccc(Br)cc1)c1ccccn1
inactive: Potency [1] | Potency [2] | Potency [3] | Potency [4] | Potency [5] | Potency [6] | Potency [7] | Potency [9] | Potency [11] | Potency [16] | Potency [17] | Potency [12] | Potency [13] | Potency [18] | Potency [14]

NCCNC(=O)c1ccc(Cl)cn1
inactive: Potency [1] | Potency [2] | Potency [3] | Potency [4] | Potency [5] | Potency [6] | Potency [7] | Potency [8] | Potency [10] | Potency [11] | Potency [17] | Potency [12] | Potency [13] | Potency [18]

CCCCC(CC)COC(=O)COc1cc(Cl)c(Cl)cc1Cl (centres undefined)
inactive: Potency [1] | Potency [2] | Potency [3] | Potency [4] | Potency [5] | Potency [6] | Potency [15] | Potency [8] | Potency [9] | Potency [10] | Potency [11] | Potency [16] | Potency [17] | Potency [12] | Potency [13] | Potency [18] | Potency [14]
